According to PubChem BioAssay AID720519 (National Center for Advancing Translational Sciences (NCATS), 2013):
Records with an inconclusive call do not appear. The call rests on the fitted dose curve; in most records, active means well fitted activation curve with a large enough effect; inconclusive means small, poorly fitted or top-dose-only effect; inactive means flat fitted curve, though single readings scatter.

experiment: qHTS for Inhibitors of Cell Surface uPA Generation: Confirmatory Assay for Cherry-picked Compounds; conditions: cell surface uPA activity generation, qHTS confirmation; series mostly up to 115 µM; inhibition: at the top concentration; further: 0% is about no effect
Method in brief: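 RAW 264.7 cells at 4000/well, incubated overnight, then treated with compounds. After 24 h at 37 C, viability was read by ATPlite luminescence. An increase in signal indicates blocked uPA-dependent LF entry.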

inhibition, inactive:
COC(=O)Cc1c(C)c2ccc(OCC(=O)N3CCCC(C)C3)c(C)c2oc1=O (stereo not drawn) -2.44%, COc1ccc(C2NC(=O)CCC2[N+](=O)[O-])c(OC)c1OC (stereo not drawn) -2.72%, S=C(Nc1ccccc1Oc1ccccc1)NC1CCCC1 -3.1%, COCCNC(=O)COCc1cc(-c2ccc3c(c2)OCO3)on1 -2.16%, Cc1ccc(S(=O)(=O)NNC(=O)c2ccc(F)cc2)cc1 0.277%, O=C(O)CNC(=S)N(Cc1ccccc1)Cc1cccnc1 -1.63%, CCOc1ccc(NS(=O)(=O)c2ccc(C(=O)N3CCC3)cc2)cc1 -1.37%, O=C(Nn1cnnc1)c1ccc(Cl)c(Cl)c1 -0.701%, Cn1cc(SCC(=O)Nc2nccs2)c2ccccc21 -2.65%, CCCCN(CC)CCNC(=O)c1cc2cc3ccc(Cl)cc3nc2o1 -3.31%, CCOc1ccc(N(CC(=O)Nc2ccc(CC)cc2)S(=O)(=O)c2c(C)[nH]c(=O)[nH]c2=O)cc1 -2.31%, C=CC[n+]1c(/C=C/c2ccc(OC(C)=O)c(OC)c2)ccc2ccccc21 -3.82%, CC(O)[C@H]1CNC(=O)C(=O)N1CCc1cccc(F)c1 (stereo partly drawn) 0.53%, Cc1ccc(NS(=O)(=O)c2c(C)nc3sccn3c2=O)c(C)c1 -2.66%, CCCn1nnc(NC(=S)NC(=O)c2ccccc2OC)n1 -0.252%, C[C@@H](CSc1ccccc1)CN1CC[C@H](O)CCC1=O -0.766%, Cc1nc([N+](=O)[O-])cn1CCCCN1C(=O)c2ccccc2C1=O -1.31%, CCOC(=O)N1CCc2c(sc3nc4n(c(=O)c23)N=C(C)CS4)C1 -1.91%, O=C(c1cccc(F)c1)N1CCN(Cc2cccc(Br)c2)CC1 -2.25%, NC(=O)CC[C@H](NC(=O)c1ccc(F)cc1)C(=O)OCC(=O)Nc1c(F)c(F)c(F)c(F)c1F 0.0436%, C[C@H]([C@H](O)c1ccccc1)N(C)C(=O)CN 0.746%, COc1ccc(C)cc1NC(=O)NNC(=O)C1CCC(C(C)(C)C)CC1 (stereo not drawn) -3.28%, CCOC(=O)C1(CCOc2ccccc2)CCN(Cc2ccc(O)c(OC)c2)CC1 -3.27%, CCOC(=O)c1cc(-c2ccccc2C)n(CC2CC(c3ccc(OC)cc3)=NO2)n1 (stereo not drawn) -3.81%, COc1ccc(C(=O)c2sc(Nc3ccccc3)nc2N)cc1 9.15%, CCCCNC(=O)C1CCN(S(=O)(=O)c2c(C)noc2/C=C\c2ccc(OC)cc2)CC1 -1.64%, COC(=O)[C@@]1(Cc2ccc(F)cc2)[C@H]2c3cc(C(=O)N(C)C)n(Cc4c(CO)[nH]cc(C)c4=O)c3C[C@H]2CN1C(=O)c1ccccc1 -0.239%, Cn1c(=O)c(=O)n(C)c2cc(S(=O)(=O)CCC(=O)Nc3ccc(F)cc3)ccc21 0.947%, CCOc1ccc(Cl)cc1/C=N/NC(=O)c1ccccc1 -0.983%, COc1ccc(Cc2nnc(Nc3ccc(C)cc3)o2)cc1OC -0.266%, Cc1ccc(Cl)c(N/C=C/C(=O)c2ccccc2)c1 -2.75%, CC1(CC(=O)N/N=C/c2cc(Br)c(O)cc2O)OCCO1 -3.24%, Cc1cc(C)cc(NC(=O)COC(=O)CCn2c(C)csc2=O)c1 -1.09%, CCOC(=O)c1ccccc1N=Cc1c(O)c2ccccc2oc1=O -2.11%, C=CCn1c(=O)c(C(=O)NCCc2ccc(Cl)cc2)c(O)c2cc(OC)c(OC)cc21 -0.658%, O=C(CNC(=O)c1ccc(Br)o1)NNC(=O)c1ccccc1 -1.22%, N#C/C(N=Nc1ccccc1O)=N\Nc1ccccc1O 7.46%, O=C(NC(=S)Nc1c(F)cc(F)cc1Br)c1ccc2c(c1)OCCO2 0.29%
